From PMC5540273 (PLoS ONE, 2017) come the findings set out here.
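Further: KINOMEscan kinase panel screen.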

The assay relates to SIK. The settings on record: concentration: 1 μM, replicates: in singlicate; n = 1.
On to `O=C(O)C(F)(F)F.O=C(O)C(F)(F)F.O=c1[nH]ccc2nc(N[C@@H]3CCCNC3)nc(Nc3ccc(S(=O)(=O)N4CCOCC4)cc3)c12` [GSK2177277], for which the “%Inh” value is 78%.

On to `COc1cccc(NC(=O)NC2CCN(c3ccnc(Nc4cc(OC)c(OC)c(OC)c4)n3)C2)c1` (stereo not shown) [GSK1379763], for which the “%Inh” value turned out to be 0%.

`CCS(=O)(=O)c1ccc(OC)c(Nc2nccc(-c3c(-c4cccc(NC(=O)c5c(F)cccc5F)c4)nn4ncccc34)n2)c1` [GSK326180]: the “%Inh” value came to 3%.

Turning to `COC(=O)Nc1nc2cc(Oc3ccc(NC(=O)Nc4cc(C(F)(F)F)ccc4F)cn3)ccc2[nH]1.Cl.Cl` [GW681170], the “%Inh” value is reported as 0%.

Regarding `COc1cc(Nc2nccc(N3CCC(NC(=O)Nc4cccc(C(C)=O)c4)C3)n2)cc(OC)c1OC` (stereo not shown) [GSK1379753], the “%Inh” value came to 0%.

For the compound `COc1cc(Nc2nccc(-c3c(-c4cccc(NC(=O)c5c(F)cccc5F)c4)nn4ccccc34)n2)cc(OC)c1OC` [GSK323521], the “%Inh” value worked out at 30%.

For `Cl.Cl.NCC(NC(=O)c1cc(-c2ccccc2)c(-c2ccnc3[nH]ccc23)s1)c1ccccc1` (stereo not shown) [GSK1321561], the “%Inh” value worked out at 11%.

Take `Cl.c1ccc(-c2ccc3c(Nc4ccc5[nH]ncc5c4)ccnc3c2)nc1` [GW440137]: the “%Inh” value was 0%.

Take `CCn1c(-c2nonc2N)nc2c(C#CC(C)(C)O)ncc(OCCCCN)c21.O=C(O)C(F)(F)F.O=C(O)C(F)(F)F` [GSK507274]: the “%Inh” value stood at 2%.

Regarding `CN1CCN(CCCNc2nccc(-c3c(-c4ccc(F)cc4)nn4cc(C(F)(F)F)ccc34)n2)CC1` [GW621581], the “%Inh” value amounted to 0%.

In the case of `Cl.Cl.NCC(NCc1ccc(-c2ccnc3[nH]ccc23)s1)c1ccccc1` (stereo not shown) [GSK1321565], the “%Inh” value amounted to 5%.

With `COc1cc(Nc2ncc3c(C)nc(-c4cc5ccccc5[nH]4)n3n2)cc(OC)c1OC` [GW869516], the “%Inh” value turned out to be 20%.

`Nc1ncnc2c1nc(-c1ccccc1)n2-c1ccccc1` [SKF-97293]: the “%Inh” value came to 8%.

As to `O=C(Nc1cccc(-c2nn3ccccc3c2-c2ccnc(Nc3cccc(C(F)(F)F)c3)n2)c1)c1c(F)cccc1F` [GSK292658], the “%Inh” value came out at 9%.

As for `CCCCc1nn2ncccc2c1-c1ccnc(Nc2ccc(N3CCN(C)CC3)cc2)n1` [GW684941], the “%Inh” value was determined as 83%.

For `Fc1ccc(-c2ncn(C3CCNCC3)c2-c2ccnc(Oc3ccc(-c4ccccc4)cc3)n2)cc1` [SB-245391], the “%Inh” value was 12%.

In the case of `FC(F)(F)c1ccc(/C=C/c2cncnc2Nc2ccc3[nH]c(Cc4ccccc4)nc3c2)cc1` [GW709199], the “%Inh” value amounted to 20%.

Take `CC(=O)N1CCN(c2ccc(Nc3nccc(-c4sc(C(C)C)nc4-c4cccc(NS(=O)(=O)c5cccc(Cl)c5)c4)n3)cn2)CC1` [GSK1660437]: the “%Inh” value is given as 99%.

In the case of `CC(=O)Nc1nc2cnc(Nc3cc(NC(=O)c4cccc(C5(C#N)CC5)c4Cl)ccc3C)nc2s1`, the “%Inh” value came to 29%.

Take `NCCCC(NC(=O)c1cc(Br)c(-c2ccnc3[nH]ccc23)s1)c1ccccc1.O=C(O)C(F)(F)F.O=C(O)C(F)(F)F` (stereo not shown) [GSK1287544]: the “%Inh” value stood at 19%.

As for `CN(C)Cc1ccc(-c2ccc3c(Nc4ccc(Oc5ccccn5)cc4)ccnc3c2)o1` [GW567148], the “%Inh” value is on record as 99.2%.

As for `Cn1cc(-c2ccc3c(c2)CCN3C(=O)Cc2cccc(Cl)c2)c2c(N)ncnc21` [GSK2606590], the “%Inh” value is recorded as 10%.

Consider `O=c1[nH]cc(-c2ccc(N3CCOCC3)cc2)c2sc(-c3cn[nH]c3)cc12` [GSK2276055], for which the “%Inh” value is reported as 0%.

Turning to `CN1CCN(Cc2cccc(-c3ccc4c(Nc5ccc(Oc6ccccc6)cc5)ccnc4c3)c2)CC1` [GW578342], the “%Inh” value is given as 0%.

As to `COc1cccc(-c2ccc3c(NC(=O)C4CC4)n[nH]c3n2)c1` [SB-710903], the “%Inh” value was 0%.
